Compound activity: PubChem BioAssay, National Center for Advancing Translational Sciences (NCATS)
KB-3-1 tox: kills parental KB-3-1 adenocarcinoma cells; actives 1.4% (n = 400,000); KB-3-1 viability, CellTiter-Glo ATP luminescence, 72 h; AID 1347075; Potency, µM (highest dose often 46.1 µM), hits mostly cytotoxic; further: nearly all actives have a fitted effect of over 60% in size
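Parental KB-3-1 adenocarcinoma cells in phenol-red-free DMEM with 10% FBS were pin-treated with compounds at several concentrations, incubated 72 h at 37 °C, and viability read by CellTiter-Glo luminescence; concentration-effect curves were fitted after normalization.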
KB-V1 cytotox: KB-V1 MDR subline cytotoxicity | KB-V1 MDR cells viability, CellTiter-Glo, 72 h | Potency, µM (titrated, usually from 46.1 µM), most hits filed as cytotoxic | actives 3.4% (n = 400,000); further: nearly all actives have a fitted effect of over 60% in size
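Luminescent ATP read-out (CellTiter-Glo, 10 min) measures survival of drug-selected KB-V1 MDR cells after 72 h, 37 degrees C compound exposure. Medium: phenol-red-free DMEM, 10% FBS. Values from fitted concentration-response curves.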
HT1080NT lethal: kills 2HG-producing HT-1080-NT fibrosarcoma cells; HT-1080-NT fibrosarcoma viability, CellTiter-Glo ATP luminescence, 48 h; Potency, µM (top dose mostly 46.1 µM), for inactives: at the highest dose activity, negative = less viability, usual class: cytotoxic; actives 1.6% (n = 360,000); AID 686970;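 further: NT is the 2HG producing partner of a matched IDH1 knockdown line; 0% = DMSO-treated cells and -100% = media-only wells without cells; nearly all actives have a fitted effect of over 55% in size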
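Luminescent CellTiter-Glo readout after 48 hours of compound exposure at 37 degrees C defined viability of HT-1080-NT cells. Activity was normalized to DMSO wells and cell-free media wells; concentration-response curves were fitted and assigned curve classes.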
TDP1 cell CPT: DT40-hTDP1 cell growth loss with CPT; actives 12% (n = 420,000); AID 686979; Potency, µM (titrated, usually from 46.2 µM), for inactives: top-dose activity change, negative = growth inhibition, actives largely listed as inhibitors; chicken DT40 Tdp1-/-;hTDP1 cells + 20 nM CPT, ATP luminescence, 48 h; further: nearly all actives have a fitted effect of over 55% in size
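Chicken DT40 Tdp1-/- cells stably complemented with human TDP1 were seeded at 400 cells/well in medium containing 20 nM camptothecin, exposed to pin-transferred compounds, and grown at 37 °C for at least 48 hr. Viability was read as ATP luminescence.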
HT1080 IDH1KD tx: kills HT-1080 cells with IDH1 knockdown. HT-1080 IDH1 knockdown viability, ATP luminescence, 48 h. Potency, µM (top dose mostly 46.1 µM), for the others: at the top dose activity, negative = toxicity, most hits filed as cytotoxic. actives 2% (n = 360,000);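 further: 0% = DMSO wells and -100% = cell-free medium wells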
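CellTiter-Glo luminescence after 48 h compound exposure at 37 degrees C of IDH1-knockdown HT-1080 cells in 5% FBS RPMI. %Activity scaled between DMSO wells and cell-free media wells, with curves fitted and assigned curve classes.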
DT40 TDP1 no CPT: qHTS for Inhibitors of human tyrosyl-DNA phosphodiesterase 1 (TDP1): qHTS in cells in absence of CPT; DT40 Tdp1-/- hTDP1 cells, no CPT, ATP luminescence, 48 h; Potency, µM (doses to about 46.2 µM), without a hit: top-dose activity change, negative = growth inhibition, usual class: inhibitors; actives 15% (n = 420,000); further: nearly all actives have a fitted effect of over 55% in size
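A cellular qHTS used chicken DT40 cells lacking endogenous Tdp1 but carrying stably transfected human TDP1. Compounds were applied without camptothecin, and cell growth kinetics were judged by ATP-dependent luminescence after ≥48 hr.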
Active calls of the source: *; i = inactive; ? = inconclusive; . = not tested or not shown; [ ] = another dose, or the depositor's remark. An excerpt weighted towards active compounds, which were near 19% of everything screened. The call rests on the fitted dose curve; in most records, active means well fitted curve in the direction sought with a large enough effect; inconclusive means small, poorly fitted or top-dose-only effect, or another doubt; inactive means no such curve, though single readings can be large; an effect the other way counts as inactive or inconclusive. Unless noted, on the % scale 0 is the no-effect control and ±100 the full control effect; potency means the concentration at half of the fitted maximal effect.

SMILES | KB-3-1 tox | KB-V1 cytotox | HT1080NT lethal | TDP1 cell CPT | HT1080 IDH1KD tx | DT40 TDP1 no CPT
CSc1ccccc1NC(=O)Nc1ccc(Cl)cc1 | i | i | 14µM* | 21µM* | ? | -30%
CCCCNC(=O)c1c(N)[nH]c(C(=O)c2ccccc2)c1-c1ccccn1 | ? | 21µM* | -3% | ? | -2% | ?
O=C(CCC1CCCN(C(=O)c2ccncc2)C1)NCc1ccc(F)c(F)c1 (centres undefined) | i | i | 0% | -17% | -2% | ?
Oc1cccc(C(O)CNCc2ccc(OCc3ccc(Cl)cc3Cl)cc2)c1 (centres undefined) | i | ? | 23µM* | ? | 16µM* | 15µM*
CCN(CC)CCn1c2ccccc2c(=O)c2c(O)ccc(O)c21 | i | i | -8% | 7.3µM* | 6% | 21µM*
CN(C)C(=O)N1CCC(C(=O)N2CCCC(C(=O)c3ccc(C(C)(C)C)cc3)C2)CC1 (centres undefined) | i | i | -1% | ? | -12% | 16µM*
COc1cccc(NC(=O)[C@@H](NC(=O)N2CCn3c2nc2ccccc23)C(C)C)c1 | ? | i | -12% | -13% | ? | 13µM*
CC(C)c1ccc(N(C(=O)c2cc3ccccc3oc2=O)C2C=CS(=O)(=O)C2)cc1 (centres undefined) | i | ? | 9% | ? | 10% | 13µM*
COc1ccc(Cl)cc1S(=O)(=O)N(C)CC(=O)NCc1ccccn1 | i | i | 6% | 7% | 23% | 2%
O=C(NN=Cc1ccc2c(c1)CCC2)c1ccccc1[N+](=O)[O-] | ? | i | -18% | 23µM* | -26% | 18µM*
COc1ccc(C2C(=O)c3ccccc3C2=O)cc1OC | i | i | -19% | ? | 0% | -9%
COc1ccc(NC(=O)CSc2ncc(-c3ccc(Cl)cc3)[nH]2)cc1OC | i | i | . | ? | . | 15µM*
COc1ccc(-c2cc(C(=O)Nc3cc(C)nn3-c3ccccc3)no2)cc1 | i | i | 2% | -1% | -8% | -16%
Cn1ncc2c(Nc3ccccc3Cl)nc(Nc3ccccc3Cl)nc21 | i | i | ? | -5% | ? | ?
CCN(c1ncnc2c1cnn2-c1cc(Cl)ccc1C)C1CCCCC1 | ? | i | . | 15µM* | . | 15µM*
Cc1cc(C)cc(OCC(=O)OCC(=O)Nc2cc(S(=O)(=O)N3CCOCC3)ccc2Cl)c1 | i | i | -5% | -9% | -1% | -7%
O=[N+]([O-])c1ccc(NC(=S)NCCc2ccc(Cl)cc2)cc1 | ? | 16µM* | ? | 2.3µM* | ? | 5.2µM*
COc1ccc(NC(=O)c2cc3c(CO)cnc(C)c3oc2=Nc2cc(OC)cc(OC)c2)cc1 | i | i | -3% | -23% | 6% | -16%
COc1ccc(NC(=O)c2sc(=O)n(Cc3cccc(C(F)(F)F)c3)c2C)cc1OC | 8.2µM* | ? | -2% | ? | ? | ?
c1ccc(C(c2ccccc2)N2CCC3(CCNCC3)CC2)cc1 | . | . | . | 5.8µM* | . | 2.6µM*
COC(=O)[C@@]12CCCCN1[C@H](c1ccc(SC3CCCCC3)cc1)[C@H]1C(=O)N(C)C(=O)[C@H]12 | ? | i | 10% | ? | 21% | 16µM*
Cc1cc(Br)c2c(c1)C1(OCCO1)C(=O)N2 | i | i | 6% | 6% | 2% | 1%
COc1ccc(C(CNS(=O)(=O)c2ccc(NC(C)=O)c(OC)c2)N2CCCCC2)cc1 (centres undefined) | i | i | 2% | -7% | -2% | 1%
CCc1nn(CC(=O)NC(C)CC)c(=O)c2cc3occc3n12 (centres undefined) | i | i | . | -14% | . | -13%
COc1ccccc1NC(=O)N1c2ccccc2Sc2ccccc21 | i | i | . | 15µM* | . | 15µM*
SMILES | KB-3-1 tox | KB-V1 cytotox | HT1080NT lethal | TDP1 cell CPT | HT1080 IDH1KD tx | DT40 TDP1 no CPT
Cc1ccc(C(=O)c2cn(CC(=O)NC3CCCCC3)c3nc(C)ccc3c2=O)cc1 | i | i | . | -27% | . | ?
CCC(Cc1ccccc1)NC(=O)c1csc2c1CCCCC2 (centres undefined) | i | i | . | 13µM* | . | ?
C=CCNC(=S)N/N=C/c1ccc(OCc2ccccc2Cl)cc1 | i | i | 3.2µM* | ? | 3.2µM* | -27%
COc1ccccc1OCCSc1nc2ccccc2n1CC(N)=O | i | i | 0% | 5% | -1% | -6%
Cc1ccc(OC(=O)c2ccc(S(=O)(=O)N(C)C)cc2)c(-n2nc3ccccc3n2)c1 | i | i | -1%[9.24 µM] | -10% | -2% | -18%
Cc1ccc(NS(=O)(=O)c2ccc3[nH]c4c(c3c2)CCCCCC4)cc1C | i | i | . | ? | . | 16µM*
COc1cccc(C(c2c(NC(=O)c3ccccc3)sc(C)c2C)N2CCN(C)CC2)c1 (centres undefined) | ? | 21µM* | -5% | ? | 3% | ?
Cc1ccc(-c2nn(C)c(=O)c3ccccc23)cc1CNC(=O)CN1CCOCC1 | i | i | -1% | ? | 3% | ?
Cc1ccc(C(O)c2ncc(-c3cccc(C(F)(F)F)c3)[nH]2)cc1 (centres undefined) | i | i | -29% | ? | -29% | 18µM*
COc1cc(OC)c(N(C)C(=O)C2CCCN(c3ncnc4c3nc3n4CCCCC3)C2)cc1Cl (centres undefined) | i | i | . | ? | . | 21µM*
C=C1C(N)CC2CC1C2(C)C (centres undefined) | . | . | . | 6% | . | -4%
COc1ccc(CCN2CC(C(=O)N3CCC(OC)CC3)CCC2=O)cc1 (centres undefined) | i | i | 0% | 4% | 3% | -2%
C=CCNC(=O)N1CCCC(N2CCN(c3ccccc3OC)CC2)C1 (centres undefined) | i | i | 13% | 18% | 2% | 2%
CC(C)N1CC(C(=O)Nc2ccc(Cl)cc2Cl)CC1=O (centres undefined) | i | i | 1% | -19% | 0% | 9%
COc1ccc(NS(=O)(=O)c2cc(NC(=O)c3ccc(=O)[nH]c3)ccc2N2CCCC2)cc1 | 3.7µM* | i | ? | 4.1µM* | 2.1µM* | 7.3µM*
C=CC[n+]1c(/C=C/c2ccc(OC(C)=O)c(OC)c2)ccc2ccccc21 | ? | i | ? | 7.3µM* | ? | 12µM*
